Assay [1] in a line: IUF_NPC2c_oligodendrocyte_migration_120hr: Leibniz Research Institute for Environmental Medicine (IUF) 120-hour Neural Progenitor Cell Migration Assay for Oligodendrocyte Migration (NPC2c) (AID 2284297).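 Also: O4-positive oligodendrocyte migration distance divided by radial glia migration distance.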 The gist of the method:
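Human fetal neural progenitor spheres (0.3 mm) are plated on poly-D-lysine/laminin in N2 differentiation medium and exposed for 120 h, with half-medium renewal at day 3. Oligodendrocyte (O4+) migration distance comes from ICC imaging, normalised to radial glia migration.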

Assay [2] in a line: IUF_NPC2a_radial_glia_migration_120hr: Leibniz Research Institute for Environmental Medicine (IUF) 120-hour Neural Progenitor Cell Migration Assay for Radial Glia Migration (NPC2a) (AID 2284298). An outline of the steps: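 Human fetal-cortex neural progenitor spheres (0.3 mm) plated on poly-D-lysine/laminin in N2 differentiation medium, exposed 120 h at 37C with half-medium renewal at day 3. Radial glia migration distance (um) measured from Hoechst-stained nuclei images; DMSO baseline.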

Assay [3] is described as follows: IUF_NPC2a_radial_glia_migration_72hr: Leibniz Research Institute for Environmental Medicine (IUF) 72-hour Neural Progenitor Cell Migration Assay for Radial Glia Migration (NPC2a) (AID 2284299). The gist of the method: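 Human fetal neural progenitor spheres (0.3 mm) plated on poly-D-lysine/laminin in N2 differentiation medium and exposed from day 0 at 7 concentrations; radial glia migration distance from sphere edge measured at 72 h on brightfield images, mean of four directions, vs DMSO.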

Assay [4] is described as follows: IUF_NPC2b_neuronal_migration_120hr: Leibniz Research Institute for Environmental Medicine (IUF) 120-hour Neural Progenitor Cell Migration Assay for Neuron Migration (NPC2b) (AID 2284300). An outline of the steps: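 0.3 mm hNPC spheres on poly-D-lysine/laminin in N2 differentiation medium exposed 120 h, half-medium refresh day 3; 7 concentrations, DMSO max 0.1%. Neuron (TUBB3) distance from sphere core by ICC imaging, normalised to radial glia migration.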

Assay [5] can be described thus: IUF_NPC3_neuronal_differentiation_120hr: Leibniz Research Institute for Environmental Medicine (IUF) 120-hour Neuronal Differentiation Assay (NPC3) (AID 2284301). An outline of the steps:
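Human fetal (GW 16-19) neural progenitor spheres (0.3 mm) plated on poly-D-lysine/laminin in N2 differentiation medium, exposed 120 h at 37C with half-medium renewal day 3; 7 concentrations. TUBB3+ cells as % of Hoechst nuclei, CNN-identified; DMSO baseline.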

Assay [6] is described as follows: IUF_NPC4_neurite_length_120hr: Leibniz Research Institute for Environmental Medicine (IUF) 120-hour Neuronal Morphology Assay for Neurite Length (NPC4) (AID 2284302). An outline of the steps:
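Human fetal neural progenitor spheres (0.3 mm) plated on poly-D-lysine/laminin in N2 differentiation medium, exposed from day 0 for 120 h with half-medium refresh at day 3, 37C. Mean neurite length (um) of TUBB3-positive neurons from skeletonized immunostaining images; DMSO ≤0.1%.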

Read-out in assay [7]: Matrix Metallopeptidase 9 (MMP9), MMP9 (gene 4318)
In words: BSK_BE3C_MMP9: BioMAP Diversity Plus: BE3C Assay for Matrix Metallopeptidase 9 (MMP9) Biomarker Activity (AID 2284283). To be noted: primary human bronchial epithelial cells. The gist of the method:
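Human primary bronchial epithelial cells exposed 24 h to compound. MMP9 quantified by ELISA. SRB total-protein staining of parallel cultures assesses cytotoxicity. Positive-direction fit relative to DMSO.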

Read-out in assay [8]: Plasminogen activator inhibitor-1 (PAI1), SERPINE1 (gene 5054)
In words: BSK_CASM3C_PAI1: BioMAP Diversity Plus: CASM3C Assay for Plasminogen activator inhibitor-1 (PAI1) Biomarker Activity (AID 2284284).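 Also: PAI-1 protein level measured by ELISA 24 h after dosing.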 To be noted: primary human coronary artery smooth muscle cells.

Read-out in assay [9]: Monocyte Chemoattractant Protein-1 (MCP1), CCL2 (gene 6347)
In words: BSK_hDFCGF_MCP1: BioMAP Diversity Plus: hDFCGF Assay for Monocyte Chemoattractant Protein-1 (MCP1) Biomarker Activity (AID 2284285). To be noted: primary human foreskin fibroblasts. The gist of the method: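 Human foreskin fibroblasts (hDFCGF system) were exposed to compound and secreted MCP-1 was measured by ELISA after 24 hours. Activity was fitted relative to DMSO. Cytotoxicity was checked by SRB total-protein staining in parallel cultures.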

Read-out in assay [10]: CD40, CD40 (gene 958)
In words: BSK_IMphg_CD40: BioMAP Diversity Plus: IMphg Assay for CD40 Biomarker Activity (AID 2284288). The settings on record: primary human endothelial cells with macrophages. The gist of the method:
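Venular endothelial cells co-cultured with macrophages (human primary), CD40 measured by ELISA 24 h after dosing. Positive-direction fit vs DMSO baseline; cytotoxicity tracked by SRB total-protein staining in parallel cultures.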

Read-out in assay [11]: TIMP metallopeptidase inhibitor 2 (TIMP2), TIMP2 (gene 7077)
In words: BSK_hDFCGF_TIMP2: BioMAP Diversity Plus: hDFCGF Assay for TIMP metallopeptidase inhibitor 2 (TIMP2) Biomarker Activity (AID 2284289). To be noted: primary human foreskin fibroblasts. An outline of the steps: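 Primary human foreskin fibroblasts in the hDFCGF system, dosed for 24 h; TIMP-2 level measured by ELISA, fitted in the positive direction against DMSO; cytotoxicity checked in parallel by sulforhodamine B total protein staining.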

Read-out in assay [12]: Interleukin-1 alpha (IL1a), IL1A (gene 3552)
Put plainly: BSK_IMphg_IL1a: BioMAP Diversity Plus: IMphg Assay for Interleukin-1 alpha (IL1a) Biomarker Activity (AID 2284290). To be noted: primary human endothelial cells with macrophages. An outline of the steps: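 Human venular endothelial cells co-cultured with macrophages, IMphg system. IL-1α is measured by ELISA 24 h after dosing and fitted in the positive direction against DMSO. Cytotoxicity is assessed by SRB staining of parallel cultures.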

Read-out in assay [13]: E-selectin (Homo sapiens) (UniProt P16581)
In words: BSK_IMphg_ESelectin: BioMAP Diversity Plus: IMphg Assay for Eselectin Biomarker Activity (AID 2284291). To be noted: primary human endothelial cells with macrophages. An outline of the steps:
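Human venular endothelial cell–macrophage co-culture, E-selectin measured by ELISA 24 h after chemical dosing. Signal fitted in the positive direction against DMSO as negative control and baseline.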

The nature of assay [14]: BSK_IMphg_SRB: Viability Assessment in the BioMAP Diversity Plus: IMphg Assay (AID 2284292).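 Also: measured one day after compound addition.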 To be noted: primary human endothelial cells with macrophages. The gist of the method:
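Human venular endothelial cells with macrophages, 24 h after chemical dosing; total protein by 0.1% SRB staining after 10% TCA fixation, read at 560 nm. Positive-direction fitting versus DMSO baseline.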

Read-out in assay [15]: Macrophage colony-stimulating factor (MCSF), CSF1 (gene 1435)
Put plainly: BSK_IMphg_MCSF: BioMAP Diversity Plus: IMphg Assay for Macrophage colony-stimulating factor (MCSF) Biomarker Activity (AID 2284293). To be noted: primary human endothelial cells with macrophages. An outline of the steps:
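Co-culture of human venular endothelial cells and macrophages, 24 hours of chemical exposure. M-CSF quantified by ELISA, with parallel SRB total-protein staining for cytotoxicity; activity fitted relative to DMSO.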

The nature of assay [16]: BSK_IMphg_SRB.Mphg: Macrophage Viability Assessment in the BioMAP Diversity Plus: IMphg Assay (AID 2284295). The settings on record: primary human endothelial cells with macrophages. An outline of the steps: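 Venular endothelial cells co-cultured with macrophages, read 24 h after dosing. Total protein measured by 0.1% SRB staining after 10% TCA fixation, absorbance at 560 nm. Fitted in positive direction against DMSO baseline.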

Read-out in assay [17]: Thrombomodulin, THBD (gene 7056)
In words: BSK_LPS_Thrombomodulin: BioMAP Diversity Plus: LPS Assay for Thrombomodulin Biomarker Activity (AID 2284296). The settings on record: primary human HUVEC with PBMC. The gist of the method:
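Human umbilical vein endothelial cells co-cultured with PBMC and stimulated with LPS; cell-surface thrombomodulin measured by ELISA 24 hours after compound. Gain or loss versus DMSO; cytotoxicity checked by SRB staining in parallel cultures.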

Read-out in assay [18]: Intercellular Adhesion Molecule 1 (ICAM1), ICAM1 (gene 3383)
In words: BSK_hDFCGF_ICAM1: BioMAP Diversity Plus: hDFCGF Assay for Intercellular Adhesion Molecule 1 (ICAM1) Biomarker Activity (AID 2284287). To be noted: primary human foreskin fibroblasts. The gist of the method:
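Primary human foreskin fibroblasts (hDFCGF system) dosed with chemical; ICAM-1 quantified by ELISA at 24 h relative to DMSO. Parallel SRB total-protein staining to assess overt cytotoxicity.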

Read-out in assay [19]: Interleukin-10 (IL10), IL10 (gene 3586)
Put plainly: BSK_IMphg_IL10: BioMAP Diversity Plus: IMphg Assay for Interleukin-10 (IL10) Biomarker Activity (AID 2284294). To be noted: primary human endothelial cells with macrophages. The gist of the method:
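Human venular endothelial cells cocultured with macrophages, dosed 24 h; IL-10 measured by ELISA, activity relative to DMSO. Cytotoxicity assessed in parallel cultures by sulforhodamine B total-protein staining.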

The source of these data is PubChem BioAssay (EPA / NIEHS).

Some compounds were tested as several samples or in several runs, with calls that do not always agree. Calls of active or inactive are those of the source. The calls were made as follows: active = hit-call score of the fitted dose curve at least 0.9, where 1 is the maximum; inactive = score below 0.9.

Chain of E-selectin (Homo sapiens) (P16581 whole entry, looked up): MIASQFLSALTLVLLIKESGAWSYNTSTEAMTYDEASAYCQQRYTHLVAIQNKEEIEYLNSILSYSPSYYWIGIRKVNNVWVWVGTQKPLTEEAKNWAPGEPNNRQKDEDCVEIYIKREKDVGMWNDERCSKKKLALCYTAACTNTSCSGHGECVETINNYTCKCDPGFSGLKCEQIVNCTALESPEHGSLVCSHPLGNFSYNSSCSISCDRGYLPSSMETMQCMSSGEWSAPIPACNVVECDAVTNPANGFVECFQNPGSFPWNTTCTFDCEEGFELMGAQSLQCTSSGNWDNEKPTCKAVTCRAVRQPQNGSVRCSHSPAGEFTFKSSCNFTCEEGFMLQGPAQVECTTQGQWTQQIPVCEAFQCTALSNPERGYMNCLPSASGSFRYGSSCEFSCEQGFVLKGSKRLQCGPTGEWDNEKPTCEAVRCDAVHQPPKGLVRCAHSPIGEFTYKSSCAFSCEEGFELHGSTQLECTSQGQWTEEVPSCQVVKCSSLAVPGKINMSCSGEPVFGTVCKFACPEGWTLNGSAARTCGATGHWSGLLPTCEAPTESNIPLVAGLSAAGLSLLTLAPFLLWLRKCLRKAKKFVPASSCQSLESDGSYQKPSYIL

Turning to `CC(CCl)OP(=O)(OC(C)CCl)OC(C)CCl` (configuration not stated), the result in assay [1], in [2], in assay [3], in assay [4], in assay [5] and in assay [6] was inactive.

With `NC(=O)C(F)(F)C(F)(F)C(F)(F)C(F)(F)F`, the result in assay [7], in assay [8], in [9], in assay [10], in assay [11] and in assay [12] was inactive. In addition, the result in [13], in assay [14], in assay [15], in assay [16] and in [17] was inactive.

Turning to `FC(F)(F)C(F)(F)C(F)(F)N(C(F)(F)C(F)(F)C(F)(F)F)C(F)(F)C(F)(F)C(F)(F)F`, the outcome in assay [7], in assay [8], in assay [9], in [18], in [10] and in assay [11] was inactive. The outcome in assay [12], in assay [13], in [14], in assay [15], in assay [16] and in assay [17] was inactive.

For `C=CC(F)(F)C(F)(F)C(F)(F)C(F)(F)C(F)(F)C(F)(F)C(F)(F)C(F)(F)C=C`, the result in [7], in assay [8], in assay [9], in assay [10], in assay [11] and in [12] was inactive. Besides, the result in assay [13], in [14], in assay [15], in [16] and in assay [17] was inactive.

With `CCO[Si](CCC(F)(F)C(F)(F)C(F)(F)C(F)(F)C(F)(F)C(F)(F)F)(OCC)OCC`, the outcome in assay [7], in [8], in assay [9], in [10], in assay [11] and in assay [12] was inactive. For the same compound, the outcome in assay [13], in assay [14], in [15], in assay [16] and in [17] was inactive.

Consider `FC(F)(F)C(F)(F)C(F)(F)CI`, for which the result in assay [7], in assay [8], in [9], in [10], in assay [11] and in assay [12] was inactive. In addition, the outcome in assay [13], in assay [14], in assay [15], in [16] and in [17] was inactive. Besides, the AC50 in assay [17] is 1.34 µM (active).

In the case of `COC(=O)CCC(F)(F)C(F)(F)C(F)(F)C(F)(F)F`, the outcome in assay [7], in assay [8], in assay [9], in assay [18], in assay [10] and in assay [11] was inactive. For the same compound, the outcome in [12], in assay [13], in assay [14], in [15], in [16] and in [17] was inactive.

Consider `OCC(F)(F)C(F)(F)C(F)(F)F`, for which the result in assay [7], in assay [8], in assay [9], in assay [10], in [11] and in assay [12] was inactive. In addition, the outcome in assay [13], in assay [14], in assay [15], in assay [19], in assay [16] and in assay [17] was inactive.
